# PDI turbidity – inhibitors of human PDI, primary screen, biochemical, turbidity, single point, plate reader; Protein disulfide-isomerase (Homo sapiens), P07237; PDI insulin aggregation turbidity, A650, 90 min; inhibition, % at 10 µM; 0.052% of 350,000 active; AID 588391, 2011;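 active = mean inhibition across replicates of 30% or more, whatever share of single replicates reach that level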
# Target sequence (P07237 whole entry, looked up): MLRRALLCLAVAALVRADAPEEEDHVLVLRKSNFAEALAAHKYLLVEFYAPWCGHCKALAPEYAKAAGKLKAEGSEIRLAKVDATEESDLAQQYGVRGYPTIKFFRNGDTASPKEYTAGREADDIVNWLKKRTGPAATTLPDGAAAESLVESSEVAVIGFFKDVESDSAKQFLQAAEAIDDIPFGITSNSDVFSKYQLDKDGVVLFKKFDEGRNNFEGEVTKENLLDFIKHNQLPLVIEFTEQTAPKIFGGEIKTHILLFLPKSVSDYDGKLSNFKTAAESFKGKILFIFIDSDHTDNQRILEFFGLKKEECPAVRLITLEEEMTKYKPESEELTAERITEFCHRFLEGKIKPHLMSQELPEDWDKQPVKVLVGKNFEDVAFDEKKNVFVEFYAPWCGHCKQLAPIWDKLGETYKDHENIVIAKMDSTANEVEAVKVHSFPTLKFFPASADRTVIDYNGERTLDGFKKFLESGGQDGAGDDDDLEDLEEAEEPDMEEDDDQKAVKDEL
# ALR inh – inhibitors of human ALR sulfhydryl oxidase, primary screen, biochemical, H2O2 detection, HRP-luminol luminescence, single point; FAD-linked sulfhydryl oxidase ALR (Homo sapiens), P55789; inhibition, % (test concentration not listed); 3.8% of 290,000 active; purified ALR, DTT oxidation;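 active = mean replicate inhibition above about 79%, with every replicate also reaching it, limit read from the data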
# ERp5 inh – inhibitors of ERp5-driven insulin aggregation, primary screen, biochemical, turbidity, absorbance 650 nm, single point; Protein disulfide-isomerase A6 (Homo sapiens), Q15084; 90 min; inhibition, % at 9.99 µM; 0.05% of 350,000 active; AID 651711, 2012;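 active = mean replicate inhibition above about 25%, with every replicate also reaching it, limit read from the data, passing the limit was not always enough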
# ARNT-TACC3 inh – disruptors of ARNT/TACC3 protein interaction, primary screen, biochemical, AlphaScreen, single concentration. 0.66% of 390,000 active. inhibition, % at 9.99 µM. Transforming acidic coiled-coil-containing protein 3 (Homo sapiens), Q9Y6A5. AlphaScreen His-ARNT PAS-B/GST-TACC3 binding, luminescence; TACC3 fragment carries E629A point mutation;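 active = mean inhibition of replicates at least 50% and at least half of replicates each reaching 50%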;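 also: 0% = complete ARNT plus TACC3 wells and 100% = ARNT alone without TACC3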
# NRP1-CendR mod – modulators of CendR peptide binding to NRP-1, primary screen, biochemical, fluorescence polarization, uHTS. Neuropilin-1 (Homo sapiens), O14786. FAM-RPARPAR peptide binding to NRP-1. inhibition, % at 25 µM. 0.85% of 360,000 active. AID 602438, 2012;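 active = inhibition or corrected inhibition above about 18%, plus a signal ratio from 0.5 to 1.5, limit read from the data, passing the limit was not always enough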
# PglD DTNB – C. jejuni PglD acetyltransferase inhibitors, primary screen, biochemical, DTNB colorimetric, single point. UDP-N-acetylbacillosamine N-acetyltransferase PglD (Campylobacter jejuni). purified PglD enzyme, DTNB colorimetric CoA detection. inhibition, % at 12.5 µM. 0.098% of 360,000 active. AID 602405, 2012; in the data active = inhibition above about 16%, passing the limit was not always enough
# ARNT Alpha ctr – AlphaScreen signal interference compounds, dose response, artefact control for ARNT-TACC3 interaction inhibitor project, biochemical, luminescence, cherry-pick; shares compounds with ARNT-TACC3 inh; His-ARNT PASB-GST AlphaScreen artifact counter-screen; AC50, µM (doses to about 68 µM), inactives show top-dose activity change, negative = signal decrease; 50% of 1,200 active;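 active = every separate test run was called active for a drop in luminescence, with AC50 within twice the top valid dose, actives reach about 71 µM in these data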
# * marks the source's active call; other numbers are inactive results; . = not tested or not shown. This is one part of a sample in which hits are shown more often than they occur.
SMILES,PDI turbidity,ALR inh,ERp5 inh,ARNT-TACC3 inh,NRP1-CendR mod,PglD DTNB,ARNT Alpha ctr
O=C(C[n+]1ccccc1)N/N=C/c1ccccc1F,4.5,-4.5,8.0,.,12.2,.,.
COC(=O)C1=C(C)NC2=C(C(=O)CCC2)C1c1cn(Cc2ccc(Cl)cc2Cl)nc1-c1ccccc1 (centres undefined),0.0,-5.4,.,-7.7,7.8,-4.1,.
O=[N+]([O-])c1ccc(N/N=C2\CC3CC=CC23)c([N+](=O)[O-])c1 (centres undefined),-2.0,-8.5,1.2,17.6,-9.7,.,.
C[C@H]1CN([C@@H](C)CO)C(=O)Cc2cc(NC(=O)CCN3CCOCC3)ccc2O[C@@H]1CN(C)CC1CC1,.,.,-3.0,2.4,.,3.6,.
Cc1cccc(C)c1Nc1c(-c2ccccn2)nc2ccccn12,1.7,94.1*,2.4,65.1*,-9.2,0.2,18.4µM*
Nc1nnc2c(n1)CCCC2,0.7,-34.5,.,54.5*,15.0,-5.3,-10.4%
Cc1cccc(NCc2nc3ccccc3n2C)c1,-8.8,-0.5,.,1.7,4.9,-1.9,.
Cc1ccccc1Oc1nc(-c2ccccn2)nc2ccccc12,10.4,1.6,-4.9,50.9*,-3.6,-3.7,-21.3%
O=C(Nc1ccccc1)C(=O)Nc1ccccn1,1.3,-4.7,.,-15.6,-14.3,-1.6,.
COC(=O)c1ccc(N2C(=O)CC(SCC(=O)Nc3ccc(OC)cc3)C2=O)cc1 (centres undefined),1.3,.,0.9,8.1,2.3,.,.
COC(=O)[C@H]1[C@H](CO)[C@H]2Cn3c(ccc(-c4ccccc4F)c3=O)[C@H]2N1Cc1ccncc1,.,.,-3.4,-5.5,.,6.9,.
Cc1ccc(NC(=O)CCC(=O)c2cccs2)cc1,-6.0,-4.3,.,-11.6,-11.5,5.0,.
O=C(Nc1cccc(F)c1)N1CC(=O)N2[C@H](C1)[C@@H](c1ccc(-c3ccc(F)cc3)cc1)[C@@H]2CO,.,.,1.7,.,.,.,.
O=C(CN1C(=O)C2CCCCC2C1=O)Nc1nc(-c2ccccn2)cs1 (centres undefined),4.6,-8.5,.,74.5*,-4.2,2.6,51.5µM*
Cc1ccc(S(=O)(=O)N2CCOCC2)cc1NC(=O)CNCc1ccccn1,-0.7,-0.4,-5.7,65.2*,-11.0,4.4,49.7µM*
CN1CCCN(C(=O)CNC(=O)c2ccccc2F)CC1,2.4,.,4.3,-1.1,-14.8,2.5,.
Cc1ccc2ccc3cccnc3c2n1,-1.2,.,-0.4,73.8*,-6.5,5.0,50.6µM*
Cc1nnc(NC(=O)CSc2nnc(CNC(=O)c3ccc(S(=O)(=O)N(C)C)cc3)o2)s1,8.8,0.1,4.6,63.5*,6.7,-2.8,-2.0%
O=C(COc1ccc(Cl)cc1)Nc1nnc(-c2ccco2)o1,-8.4,.,-1.2,25.4*,-11.4,.,-31.1%
CNC[C@@H]1Oc2ccc(NC(=O)Nc3ccc(F)cc3)cc2CC(=O)N([C@H](C)CO)C[C@@H]1C,.,.,1.5,-21.8,.,-2.6,.
N#C[C@@H]1[C@@H](c2ccc(-c3ccc(F)cc3)cc2)[C@H](CO)N1c1nc(-c2ccccc2)cs1,.,.,10.8,56.2*,.,-0.1,58µM*
O=S1(=O)N=C(N(CCO)/N=C/C=C/c2ccccc2)c2ccccc21,2.5,12.2,.,55.4*,-21.5,-0.6,39.1µM*
Cc1cc(C)c2nc(C)cc(N/N=C/c3ccc(O)cc3)c2c1,-1.0,99.4*,2.0,54.7*,7.4,-12.7,32µM*
COc1cc(/C=N/NC(=O)CSc2n[nH]c(=O)[nH]c2=O)cc(OC)c1O,2.5,97.9*,2.6,56.7*,3.2,.,-36.9%
CC1=C2[C@@H](c3ccccc3)OB(O)C[C@@H]2n2c(=O)n(-c3ccccc3)c(=O)n2C1,.,.,1.8,20.5,.,2.0,.
SMILES,PDI turbidity,ALR inh,ERp5 inh,ARNT-TACC3 inh,NRP1-CendR mod,PglD DTNB,ARNT Alpha ctr
O=C(CSc1nnc(CNC(=O)c2ccc(F)cc2)o1)Nc1nccs1,12.7,69.1,-4.6,62.5*,-4.1,-2.7,-14.1%
COc1ccc(NC(=O)Nc2ccc3c(c2)CC(=O)N([C@@H](C)CO)C[C@H](C)[C@H](CN(C)C(=O)Nc2ccc(OC)cc2)O3)cc1,.,.,3.5,5.9,.,-0.3,.
Cc1ccc(C)c(CSc2ccc3nnc(-c4ccccn4)n3n2)c1,-3.3,.,0.2,54.6*,-4.3,-3.1,-11.1%
O=C(CSc1cccc2cccnc12)N1CCCC1,0.4,-5.5,.,87.3*,4.3,.,10.2µM*
COc1ccc(-c2[nH]ncc2/C=N\NC(=O)c2cccs2)cc1OC,-3.1,-11.2,2.9,51.2*,5.2,1.6,-21.5%
O=C(CCc1ccccc1)Nc1nnc(-c2ccccn2)o1,-5.5,.,8.4,51.8*,-3.3,.,-5.7%
CC(C)NC(=O)N(C)C[C@H]1OCCCC[C@@H](C)Oc2ccc(N(C)C)cc2C(=O)N([C@@H](C)CO)C[C@@H]1C,.,.,-0.2,5.9,.,0.0,.
CNC[C@@H]1Oc2ccc(NC(=O)Nc3cccc4ccccc34)cc2CC(=O)N([C@@H](C)CO)C[C@H]1C,.,.,0.9,8.1,.,1.9,.
CN(C)S(=O)(=O)N1CCN(S(=O)(=O)c2ccc(F)cc2)CC1,2.3,-0.1,.,50.7*,-7.1,-2.4,-0.1%
Cc1ccc(Nc2c(-c3ccccn3)nc3cccc(C)n23)cc1,3.6,98.9*,0.6,55.6*,-4.7,3.6,19.8µM*
O=[N+]([O-])c1cc(Cl)cc(/C=N\Nc2ccccn2)c1O,1.1,.,.,56.0*,6.1,5.2,25.4µM*
Cc1ccc(Nc2nc(-c3ccccn3)nnc2-c2ccccc2)cn1,.,.,.,.,.,.,0.424µM*
Cc1nc(NS(=O)(=O)c2ccccc2)sc1NC(=O)OC(C)C,-7.7,35.7,.,-1.7,-11.1,-0.3,.
CN1c2ccc(Br)cc2[C@H]2[C@H](CCN2S(=O)(=O)c2cccc(F)c2)[C@@H]1CO,.,.,5.2,-2.3,.,0.0,.
Cc1ccc(-c2ccc([C@@H]3[C@H](CO)N4CCCCN(C(=O)Nc5ccccc5)C[C@@H]34)cc2)cc1,.,.,.,20.8,.,-2.9,.
CCCc1nnc(NS(=O)(=O)c2ccc(C)cc2)o1,3.4,.,3.5,63.5*,9.3,-10.1,-0.3%

# Bioassay records from PubChem.
